# Measured values reported in publication PMC8384837, “Expanding the binding specificity for RNA recognition by a PUF domain”.
# Numbering of substitutions follows the chain as printed.
# What was measured:
# Experiment in all cases: yeast three-hybrid, YBZ-1, SC-Leu-His + 0.5 mM 3-AT, 4 days
# Details in all cases: tags: N-Gal4 AD-HA kept; label: inside an RPR1-promoter hybrid RNA with tandem MS2 sites; ssRNA
# PUM1 PUF domain R5-KPC = PUM1 PUF domain R5-KPC (Homo sapiens, UniProt Q14671 828-1176, C1007K;R1008P;Q1011C)
# How it was run: (§1)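 Each repeat of the Pumilio-1 PUF domain was randomized at its three base-contacting residues, and these libraries were co-expressed from a centromeric plasmid with matching RNA elements in strain YBZ-1. After four days on SC-Leu (input) or SC-Leu-His + 0.5 mM 3-AT (selection), the repeat regions were PCR-amplified and Illumina-sequenced. The interaction score compares variant frequency between input and selection as a log change, computed in log2 with a pseudocount of 1 for absent variants.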
# PUM1 PUF domain R6-EWC = target: T1, PUM1 PUF domain R6-EWC (Homo sapiens, UniProt Q14671 828-1176, N1043E;Y1044W;Q1047C)
# T1 sequence: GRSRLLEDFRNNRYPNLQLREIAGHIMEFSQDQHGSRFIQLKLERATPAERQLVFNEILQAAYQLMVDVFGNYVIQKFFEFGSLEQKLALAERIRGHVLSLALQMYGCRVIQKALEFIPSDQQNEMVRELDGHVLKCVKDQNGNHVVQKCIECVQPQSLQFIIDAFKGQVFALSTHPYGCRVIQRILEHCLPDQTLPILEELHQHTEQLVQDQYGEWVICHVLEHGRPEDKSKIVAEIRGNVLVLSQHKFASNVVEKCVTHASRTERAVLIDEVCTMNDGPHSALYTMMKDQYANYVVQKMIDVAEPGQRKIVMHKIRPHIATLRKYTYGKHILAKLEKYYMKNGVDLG
# How it was run: as §1
# PUM1 PUF domain R8-LYC = PUM1 PUF domain R8-LYC (Homo sapiens, UniProt Q14671 828-1176, N1122L;Q1126C)
# How it was run: as §1
# PUM1 PUF domain R7-RIQ = PUM1 PUF domain R7-RIQ (Homo sapiens, UniProt Q14671 828-1176, S1079R;N1080I;E1083Q)
# How it was run: as §1
# PUM1 PUF domain R6-HYL = target: T2, PUM1 PUF domain R6-HYL (Homo sapiens, UniProt Q14671 828-1176, N1043H;Q1047L)
# T2 sequence: T1 sequence with E216H, W217Y, C220L
# How it was run: as §1
sequence,measurement,setting,value
GGCUAGAACUAGUGGAUCCCCCGGCGCCCGGCGGCUCGAGCCCGGGUAAGUGUCAAUAGUCUGCAUGCCGCCGGGCGCCAUGCCUGCAGGUCGACUCUAGAAAACAUG,binding signal,PUM1 PUF domain R5-KPC,4.19 log2 enrichment (interaction score)
GGCUAGAACUAGUGGAUCCCCCGGCGCCCGGCGGCUCGAGCCCGGGUAAGUGGAAAUAGUCUGCAUGCCGCCGGGCGCCAUGCCUGCAGGUCGACUCUAGAAAACAUG,binding signal,PUM1 PUF domain R6-EWC,3.23 log2 enrichment (interaction score)
GGCUAGAACUAGUGGAUCCCCCGGCGCCCGGCGGCUCGAGCCCGGGUAAGCGUAAAUAGUCUGCAUGCCGCCGGGCGCCAUGCCUGCAGGUCGACUCUAGAAAACAUG,binding signal,PUM1 PUF domain R8-LYC,2.73 log2 enrichment (interaction score)
GGCUAGAACUAGUGGAUCCCCCGGCGCCCGGCGGCUCGAGCCCGGGUAAGUUUAAAUAGUCUGCAUGCCGCCGGGCGCCAUGCCUGCAGGUCGACUCUAGAAAACAUG,binding signal,PUM1 PUF domain R7-RIQ,4.25 log2 enrichment (interaction score)
GGCUAGAACUAGUGGAUCCCCCGGCGCCCGGCGGCUCGAGCCCGGGUAAGUGUAAAUAGUCUGCAUGCCGCCGGGCGCCAUGCCUGCAGGUCGACUCUAGAAAACAUG,binding signal,PUM1 PUF domain R6-HYL,3.8 log2 enrichment (interaction score)
